Measurements as given in PubChem BioAssay (NCI).
Compounds without any hit were thinned out: in the full panel of roughly 83,000, 20% have a hit.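 The endpoint reported here, percent growth, reads 100 for growth as untreated, 0 for no net growth and -100 for all cells dead.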 Unmarked numbers belong to inactive results. Active and inactive are the calls of the source. The calls were made as follows: active = growth percent below 10; inactive = the rest.

Columns and labels:
Test in all cases: NCI-60 one-dose screen, 48 h (100 = growth as untreated, 0 = no growth, -100 = all killed)
Conditions in all cases: 10 µM unless noted
[1] = tested on: SK-MEL-2 melanoma
[2] = tested on: SN12C renal
[3] = tested on: UO-31 renal
[4] = tested on: TK-10 renal
[5] = tested on: ACHN renal
[6] = tested on: CAKI-1 renal
[7] = tested on: A498 renal
[8] = tested on: CCRF-CEM leukemia
[9] = tested on: MOLT-4 leukemia
[10] = tested on: EKVX NSCLC

SMILES	growth [1]	growth [2]	growth [3]	growth [4]	growth [5]	growth [6]	growth [7]	growth [8]	growth [9]	growth [10]
Oc1ccccc1/C=N/Nc1ccc2ccccc2n1	64.5%	61.8%	16.4%	62.8%	40.6%	15.3%	107%	10.7%	7.34% (active)	–
NCc1cn2cc(Cl)sc2n1	102%	105%	88.8%	92.1%	102%	102%	90.8%	103%	110%	–
O=C1Nc2ccccc2/C1=C/C(=N/c1nnc(-c2ccc(Cl)cc2)s1)c1ccccc1	97.2%	35.5%	-69.2% (active)	-36.4% (active)	-71.4% (active)	15%	104%	-42.7% (active)	-26.4% (active)	–
C#Cc1nc2ccccc2c(=O)[nH]1	-21.9% (active)	-41.3% (active)	-72% (active)	–	-69.2% (active)	-86.4% (active)	-61.5% (active)	-17% (active)	-21.4% (active)	–
Nc1ccc(N2CCOCC2)cc1	91.8%	94%	73.5%	91.8%	86.8%	–	103%	124%	118%	–
Cc1ccc(Nc2c(C(N)=O)cnc3ccc(-c4csc(N)n4)cc23)cc1	110%	108%	88.7%	96.2%	84.7%	–	73.3%	104%	95.3%	–
CC1(C)CC(C(=O)OCCCCCCCCCCC[P+](c2ccccc2)(c2ccccc2)c2ccccc2)C(C)(C)N1O (centres undefined)	–	-36% (active)	-74.4% (active)	-72.1% (active)	109%	-57.9% (active)	-94.8% (active)	-32.8% (active)	-56.9% (active)	-32.6% (active)
Nc1c(C(=O)Nc2ccccc2Cl)sc2nc3c(cc12)CCCCCC3	46.2%	–	-8.93% (active)	24.2%	10.1%	57.7%	50.1%	25.5%	39.8%	–
COc1cc(C2CC(=O)Nc3c2c(C)nn3-c2nc3ccccc3[nH]2)cc(OC)c1OC (centres undefined)	106%	91.3%	96.8%	–	102%	114%	78.2%	32%	-42.5% (active)	–
O=C(O)C(O)C(O)C(=O)O.[NH-]C1CCCCC1[NH-].[Pt+2] (centres undefined)	109%	106%	97.9%	113%	101%	–	125%	112%	105%	–
COc1cc(NCCCCN=C(N)NC(N)=NC(C)C)c2ncccc2c1	–	32.6%	71.6%	90.4%	108%	116%	133%	48.8%	54.1%	68%
CCOC(=O)c1ccc2c(c1)nc(/C=C/c1ccc(Cl)cc1)n2-c1cc(C(C)(C)C)[nH]n1	79.6%	74.6%	46.8%	60%	23.8%	92.3%	58.7%	13.5%	-2.76% (active)	–
CCN1CCN(Cc2ccc(NC(=O)Nc3nc4ccc(Oc5ccnc(C(=O)NC)c5)cc4s3)cc2C(F)(F)F)CC1	–	-75.4% (active)	-80.5% (active)	-35.9% (active)	-84.5% (active)	-44.2% (active)	-33.4% (active)	0.0502% (active)	–	14.2%
O=C(CNC1C2CC3CC(C2)CC1C3)Sc1nnc2sc3ccccc3n12 (centres undefined)	–	101%	78.3%	127%	100%	76.4%	107%	86.1%	–	93%
N=S(=O)(NC(=O)c1ccc(Cl)cc1Cl)c1ccc(Br)s1 (centres undefined)	116%	94.4%	79.4%	98.4%	95.6%	–	61.2%	87.2%	98.5%	–
Cc1ccc(NC(=O)c2sc3nc4c(cc3c2N)C(=O)CCC4)cc1C	37%	52.9%	56.6%	59.9%	52.2%	35.7%	-2.89% (active)	13.6%	27.6%	–
CC(=O)OCC1OC(OC2=C(CC=C(Cl)Cl)C(=O)c3ccccc3C2=O)C(OC(C)=O)C(OC(C)=O)C1OC(C)=O (centres undefined)	61.3%	85.8%	69.3%	117%	59.9%	–	75.4%	-19.3% (active)	-21.1% (active)	–
O=C(/C=C/c1ccc(B(O)O)cc1)/C=C/c1ccc(B(O)O)cc1	110%	57.5%	-72.3% (active)	99.3%	86.8%	–	71.1%	25%	51%	–
O=C1Nc2ccc(Br)cc2C12CC(c1ccccc1)=NN2 (centres undefined)	74.9%	61.7%	48.4%	77.8%	49.1%	51.5%	46.4%	32.3%	36.3%	–
CC#Cc1nc2ccccc2c(=O)[nH]1	45.4%	35.3%	22.9%	48%	28.8%	54.5%	-44.8% (active)	19.6%	19.3%	–
O=C(NC(Cc1ccccc1)C(=O)CCl)OCc1ccccc1 (centres undefined)	8.62% (active)	56.7%	59.6%	84.8%	72%	48.2%	98.7%	-4.62% (active)	12.2%	–
N#Cc1c2c(nc3n[nH]c(N)c13)CCCC2	–	105%	71.7%	128%	101%	95.5%	121%	8.03% (active)	90.7%	58.3%
O=[N+]([O-])c1cccc(C2CC(c3ccccc3)=Nc3ccccc3S2)c1 (centres undefined)	95.4%	95.5%	59.7%	124%	90.9%	91.6%	96.3%	22.6%	64.2%	–
Cc1nc2sc(C(=O)Nc3cccc4c3OCCO4)c(N)c2cc1C(C)O (centres undefined)	–	40.4%	44.3%	55.7%	44.8%	40.9%	-4.54% (active)	19.3%	28.2%	35.1%
Cc1csc2ccc(Cl)cc12	99.7%	93.1%	81.6%	99.4%	95.5%	96.9%	119%	108%	112%	–
COc1ccc(N(Cc2cc(OC)c(OC)c(OC)c2)C2OC(=O)c3ccccc32)cc1 (centres undefined)	21.5%	52.8%	53.5%	53.5%	61.5%	45.7%	14%	9.62% (active)	19.2%	–
CN1CCN(Cc2ccc(NC(=O)c3[nH]ncc3Nc3ncnc4c3CCC4)cc2)CC1	–	6.07% (active)	6.53% (active)	2.4% (active)	-10.8% (active)	9.41% (active)	-21.7% (active)	11.1%	-2.96% (active)	26%
N#CC1=C(N)Oc2c(ccc3ccccc23)C1c1cccs1 (centres undefined)	52.5%	26.5%	46.5%	–	35.2%	48.9%	-5.58% (active)	5.17% (active)	1.98% (active)	–
C#Cc1nc(Nc2cc(C)[nH]n2)c2ccccc2n1	-53.2% (active)	-31.6% (active)	-36.1% (active)	-21.3% (active)	-42.4% (active)	-70% (active)	-93.6% (active)	2.05% (active)	-19.8% (active)	–
